Results on ten sequences are retold here after article PMC11006913.

Residue numbers refer to the chain shown, from its start.

What all share (assay): PBM; 200 nM protein, PBS
Common to all, as to conditions: dsDNA, one strand shown

The target in assay [1] is T1, PAX4 (Homo sapiens, UniProt O43316 9-242, R200K).
T1 sequence: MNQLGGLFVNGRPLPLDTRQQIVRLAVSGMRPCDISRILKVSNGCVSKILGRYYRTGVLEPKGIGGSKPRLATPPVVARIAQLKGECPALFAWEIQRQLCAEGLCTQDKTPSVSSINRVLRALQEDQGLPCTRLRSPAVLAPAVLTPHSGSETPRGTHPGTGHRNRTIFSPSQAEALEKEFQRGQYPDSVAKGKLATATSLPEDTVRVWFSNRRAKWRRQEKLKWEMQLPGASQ

The target of assay [2] is T2, PAX4 (Homo sapiens, UniProt O43316 9-242).
T2 sequence: T1 sequence with K192R

Assay [3] concerns the target HOXB6 (Homo sapiens, UniProt P17509 132-218, K202E).
Assay [4] concerns the target MSX2 (Homo sapiens, UniProt P35548 130-214, R199I).
Assay [5] concerns the target T3, PAX4 (Homo sapiens, UniProt O43316 9-242, R200Q).
T3 sequence: T1 sequence with K192Q

Assay [6] addresses T4, PAX4 (Homo sapiens, UniProt O43316 9-242, F177V).
T4 sequence: T1 sequence with F169V, K192R

In assay [7] the target is MSX2 (Homo sapiens, UniProt P35548 130-214).
Assay [8] concerns the target T5, PAX4 (Homo sapiens, UniProt O43316 9-242, F177Y).
T5 sequence: T1 sequence with F169Y, K192R

For assay [9], the target named is MSX2 (Homo sapiens, UniProt P35548 130-214, F161Y).
In assay [10] the target is T6, PAX4 (Homo sapiens, UniProt O43316 9-242, R227W).
T6 sequence: T1 sequence with K192R, R219W

Assay [11] deals with HOXB6 (Homo sapiens, UniProt P17509 132-218).
Assay [12] deals with ALX4 (Homo sapiens, UniProt Q9H161 200-286).
Assay [13] has as its target ALX4 (Homo sapiens, UniProt Q9H161 200-286, Q225E).
For assay [14], the target named is HOXD13 (Homo sapiens, UniProt P35453 263-343).
Assay [15] has as its target PROP1 (Homo sapiens, UniProt O75360 56-141).
The target of assay [16] is PROP1 (Homo sapiens, UniProt O75360 56-141, R99H).
In assay [17] the target is HOXD13 (Homo sapiens, UniProt P35453 263-343, T313A).
For assay [18], the target named is PROP1 (Homo sapiens, UniProt O75360 56-141, F88S).
Assay [19] addresses ALX1 (Homo sapiens, UniProt Q15699 118-204, L144V).
Assay [20] deals with ALX1 (Homo sapiens, UniProt Q15699 118-204, L144R).
In assay [21] the target is ALX1 (Homo sapiens, UniProt Q15699 118-204).
Assay [22] has as its target PRRX1 (Homo sapiens, UniProt P54821 80-166, F113S).
The target of another assay is SHOX (Homo sapiens, UniProt O15266 103-189, R173C).
Assay [23] addresses HESX1 (Homo sapiens, UniProt Q9UBX0 95-180, R109Q).
For the next assay, the target named is ALX3 (Homo sapiens, UniProt O95076 139-225, L168V).
In assay [24] the target is HESX1 (Homo sapiens, UniProt Q9UBX0 95-180, F115L).
In assay [25] the target is T7, NKX2-6 (Homo sapiens, UniProt A6NCS4 118-204).
T7 sequence: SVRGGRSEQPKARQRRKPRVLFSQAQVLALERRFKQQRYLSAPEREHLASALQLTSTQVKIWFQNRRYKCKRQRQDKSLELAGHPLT

The target in assay [26] is T8, NKX2-6 (Homo sapiens, UniProt A6NCS4 118-204, F151L).
T8 sequence: T7 sequence with F34L

Assay [27] addresses HOXA2 (Homo sapiens, UniProt O43364 129-215, R185T).
Assay [28] has as its target HOXA2 (Homo sapiens, UniProt O43364 129-215, R185K).
Assay [29] concerns the target HOXA2 (Homo sapiens, UniProt O43364 129-215, Y150S).
The target of assay [30] is HOXA2 (Homo sapiens, UniProt O43364 129-215).
The target in assay [31] is PRRX1 (Homo sapiens, UniProt P54821 80-166).
Sequence of PRRX1 (Homo sapiens, UniProt P54821 80-166) (P54821 80-166): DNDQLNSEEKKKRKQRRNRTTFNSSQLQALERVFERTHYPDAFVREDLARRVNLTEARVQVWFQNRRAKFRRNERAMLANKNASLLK

Sequence of ALX4 (Homo sapiens, UniProt Q9H161 200-286, Q225E) (Q9H161 200-286 Q225E): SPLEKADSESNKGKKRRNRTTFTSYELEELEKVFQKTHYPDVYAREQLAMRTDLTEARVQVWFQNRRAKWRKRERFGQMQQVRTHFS
Sequence of ALX1 (Homo sapiens, UniProt Q15699 118-204, L144V) (Q15699 118-204 L144V): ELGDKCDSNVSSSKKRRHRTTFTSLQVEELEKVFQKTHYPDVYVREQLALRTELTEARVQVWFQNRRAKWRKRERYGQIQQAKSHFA
Sequence of ALX4 (Homo sapiens, UniProt Q9H161 200-286) (Q9H161 200-286): as the sequence (Q9H161 200-286 Q225E) above, with E26Q counted along it
Sequence of ALX1 (Homo sapiens, UniProt Q15699 118-204, L144R) (Q15699 118-204 L144R): as the sequence (Q15699 118-204 L144V) above, with V27R counted along it
Sequence of PROP1 (Homo sapiens, UniProt O75360 56-141, F88S) (O75360 56-141 F88S): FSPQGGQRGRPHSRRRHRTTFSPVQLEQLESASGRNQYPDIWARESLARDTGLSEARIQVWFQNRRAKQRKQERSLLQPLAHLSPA
Sequence of ALX1 (Homo sapiens, UniProt Q15699 118-204) (Q15699 118-204): as the sequence (Q15699 118-204 L144V) above, with V27L counted along it
Sequence of PRRX1 (Homo sapiens, UniProt P54821 80-166, F113S) (P54821 80-166 F113S): as the sequence (P54821 80-166) above, with F34S counted along it
Sequence of PROP1 (Homo sapiens, UniProt O75360 56-141) (O75360 56-141): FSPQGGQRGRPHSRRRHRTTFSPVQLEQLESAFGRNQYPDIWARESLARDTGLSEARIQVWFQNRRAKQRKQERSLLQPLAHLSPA
Sequence of HESX1 (Homo sapiens, UniProt Q9UBX0 95-180, F115L) (Q9UBX0 95-180 F115L): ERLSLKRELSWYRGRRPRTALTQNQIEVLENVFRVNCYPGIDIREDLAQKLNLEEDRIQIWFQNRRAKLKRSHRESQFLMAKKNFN
Sequence of PROP1 (Homo sapiens, UniProt O75360 56-141, R99H) (O75360 56-141 R99H): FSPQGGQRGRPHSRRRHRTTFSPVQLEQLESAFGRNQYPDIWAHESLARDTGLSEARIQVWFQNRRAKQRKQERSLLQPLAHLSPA
Sequence of HOXA2 (Homo sapiens, UniProt O43364 129-215, Y150S) (O43364 129-215 Y150S): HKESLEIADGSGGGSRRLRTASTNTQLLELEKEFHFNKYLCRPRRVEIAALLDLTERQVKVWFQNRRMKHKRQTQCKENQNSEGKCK
Sequence of MSX2 (Homo sapiens, UniProt P35548 130-214, R199I) (P35548 130-214 R199I): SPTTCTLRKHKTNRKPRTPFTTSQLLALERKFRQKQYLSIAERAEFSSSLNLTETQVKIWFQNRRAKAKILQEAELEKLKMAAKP
Sequence of HOXA2 (Homo sapiens, UniProt O43364 129-215, R185K) (O43364 129-215 R185K): as the sequence (O43364 129-215 Y150S) above, with S22Y, R57K counted along it
Sequence of HOXD13 (Homo sapiens, UniProt P35453 263-343) (P35453 263-343): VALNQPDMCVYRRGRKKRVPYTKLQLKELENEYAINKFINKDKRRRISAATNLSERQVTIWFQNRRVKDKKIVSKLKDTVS
Sequence of MSX2 (Homo sapiens, UniProt P35548 130-214, F161Y) (P35548 130-214 F161Y): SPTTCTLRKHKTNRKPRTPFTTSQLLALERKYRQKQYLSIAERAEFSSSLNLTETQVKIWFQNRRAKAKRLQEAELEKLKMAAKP
Sequence of MSX2 (Homo sapiens, UniProt P35548 130-214) (P35548 130-214): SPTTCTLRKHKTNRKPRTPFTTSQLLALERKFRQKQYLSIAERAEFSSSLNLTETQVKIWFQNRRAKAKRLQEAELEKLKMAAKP
Sequence of HOXA2 (Homo sapiens, UniProt O43364 129-215) (O43364 129-215): as the sequence (O43364 129-215 Y150S) above, with S22Y counted along it
Sequence of HOXA2 (Homo sapiens, UniProt O43364 129-215, R185T) (O43364 129-215 R185T): as the sequence (O43364 129-215 Y150S) above, with S22Y, R57T counted along it
Sequence of SHOX (O15266 103-189 R173C): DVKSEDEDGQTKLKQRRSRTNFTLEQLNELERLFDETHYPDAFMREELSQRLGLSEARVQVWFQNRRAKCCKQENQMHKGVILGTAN
Sequence of HOXD13 (Homo sapiens, UniProt P35453 263-343, T313A) (P35453 263-343 T313A): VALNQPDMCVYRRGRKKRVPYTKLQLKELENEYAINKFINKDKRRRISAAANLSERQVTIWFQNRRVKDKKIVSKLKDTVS
Sequence of HESX1 (Homo sapiens, UniProt Q9UBX0 95-180, R109Q) (Q9UBX0 95-180 R109Q): as the sequence (Q9UBX0 95-180 F115L) above, with R15Q, L21F counted along it
Sequence of ALX3 (O95076 139-225 L168V): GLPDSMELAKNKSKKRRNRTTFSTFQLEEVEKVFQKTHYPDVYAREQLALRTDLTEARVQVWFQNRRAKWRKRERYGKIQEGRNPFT
Sequence of HOXB6 (Homo sapiens, UniProt P17509 132-218) (P17509 132-218): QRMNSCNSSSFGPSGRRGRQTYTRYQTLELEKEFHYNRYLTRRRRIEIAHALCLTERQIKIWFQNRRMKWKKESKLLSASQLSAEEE
Sequence of HOXB6 (Homo sapiens, UniProt P17509 132-218, K202E) (P17509 132-218 K202E): as the sequence (P17509 132-218) above, with K71E counted along it

With CAGCCCGC, the binding signal with PAX4 [1] is 9.17 upbm affinity estimate (log intensity, higher = more binding, comparable within an allelic series); with PAX4 [2], 9.23 upbm affinity estimate (log intensity, higher = more binding, comparable within an allelic series); with HOXB6 [3], 9 upbm affinity estimate (log intensity, higher = more binding, comparable within an allelic series); with MSX2 [4], 9.36 upbm affinity estimate (log intensity, higher = more binding, comparable within an allelic series); in the assay with PAX4 [5], 9.12 upbm affinity estimate (log intensity, higher = more binding, comparable within an allelic series); with PAX4 [6], 9.04 upbm affinity estimate (log intensity, higher = more binding, comparable within an allelic series). Further, the binding signal in the assay with MSX2 [7] is 9.33 upbm affinity estimate (log intensity, higher = more binding, comparable within an allelic series); with PAX4 [8] it was 8.99 upbm affinity estimate (log intensity, higher = more binding, comparable within an allelic series); with MSX2 [9], 9.37 upbm affinity estimate (log intensity, higher = more binding, comparable within an allelic series); with PAX4 [10] it was 9.09 upbm affinity estimate (log intensity, higher = more binding, comparable within an allelic series); in the assay with HOXB6 [11] it was 8.96 upbm affinity estimate (log intensity, higher = more binding, comparable within an allelic series).

For the sequence AATTTATC, the binding signal with ALX4 [12] was 12 upbm affinity estimate (log intensity, higher = more binding, comparable within an allelic series); with ALX4 [13], 11.1 upbm affinity estimate (log intensity, higher = more binding, comparable within an allelic series); in the assay with HOXD13 [14], 11 upbm affinity estimate (log intensity, higher = more binding, comparable within an allelic series); with PROP1 [15] it was 9.59 upbm affinity estimate (log intensity, higher = more binding, comparable within an allelic series); with PROP1 [16] it was 9.17 upbm affinity estimate (log intensity, higher = more binding, comparable within an allelic series); with HOXD13 [17] it was 10.9 upbm affinity estimate (log intensity, higher = more binding, comparable within an allelic series). Further, the binding signal with PROP1 [18] is 7.6 upbm affinity estimate (log intensity, higher = more binding, comparable within an allelic series).

GACTGGAC: the binding signal in the assay with ALX4 [12] is 7.98 upbm affinity estimate (log intensity, higher = more binding, comparable within an allelic series); in the assay with ALX4 [13], 8.14 upbm affinity estimate (log intensity, higher = more binding, comparable within an allelic series); in the assay with ALX1 [19], 6.55 upbm affinity estimate (log intensity, higher = more binding, comparable within an allelic series); in the assay with ALX1 [20], 6.42 upbm affinity estimate (log intensity, higher = more binding, comparable within an allelic series); in the assay with ALX1 [21], 6.44 upbm affinity estimate (log intensity, higher = more binding, comparable within an allelic series).

Turning to AATTAGAA, the binding signal in the assay with PAX4 [1] was 11.6 upbm affinity estimate (log intensity, higher = more binding, comparable within an allelic series); with PRRX1 [22] it was 11.1 upbm affinity estimate (log intensity, higher = more binding, comparable within an allelic series); with PAX4 [2], 12.1 upbm affinity estimate (log intensity, higher = more binding, comparable within an allelic series); in the assay with PAX4 [5] it was 11.9 upbm affinity estimate (log intensity, higher = more binding, comparable within an allelic series); with SHOX, 9.39 upbm affinity estimate (log intensity, higher = more binding, comparable within an allelic series); with PAX4 [6] it was 10.5 upbm affinity estimate (log intensity, higher = more binding, comparable within an allelic series). In addition, the binding signal was 10.9 upbm affinity estimate (log intensity, higher = more binding, comparable within an allelic series) with PAX4 [8]; 8.83 upbm affinity estimate (log intensity, higher = more binding, comparable within an allelic series) in the assay with HESX1 [23]; 9.7 upbm affinity estimate (log intensity, higher = more binding, comparable within an allelic series) with ALX3; 7.75 upbm affinity estimate (log intensity, higher = more binding, comparable within an allelic series) with HESX1 [24]; 10.9 upbm affinity estimate (log intensity, higher = more binding, comparable within an allelic series) with PAX4 [10].

Take GTCTTAAA: the binding signal with PAX4 [1] is 10.3 upbm affinity estimate (log intensity, higher = more binding, comparable within an allelic series); in the assay with PAX4 [2], 10.4 upbm affinity estimate (log intensity, higher = more binding, comparable within an allelic series).

On to CGCCCTTC, for which the binding signal in the assay with ALX4 [12] is 8.03 upbm affinity estimate (log intensity, higher = more binding, comparable within an allelic series); with ALX4 [13], 8.24 upbm affinity estimate (log intensity, higher = more binding, comparable within an allelic series).

Take ACCCTCGG: the binding signal was 8.1 upbm affinity estimate (log intensity, higher = more binding, comparable within an allelic series) with ALX4 [12]; 8.11 upbm affinity estimate (log intensity, higher = more binding, comparable within an allelic series) with ALX4 [13]; 6.49 upbm affinity estimate (log intensity, higher = more binding, comparable within an allelic series) with ALX1 [19]; 6.58 upbm affinity estimate (log intensity, higher = more binding, comparable within an allelic series) with ALX1 [20]; 6.48 upbm affinity estimate (log intensity, higher = more binding, comparable within an allelic series) with ALX1 [21].

Regarding CCACATGG, the binding signal with ALX4 [12] was 8.13 upbm affinity estimate (log intensity, higher = more binding, comparable within an allelic series); in the assay with ALX4 [13], 8.32 upbm affinity estimate (log intensity, higher = more binding, comparable within an allelic series); with NKX2-6 [25], 9.61 upbm affinity estimate (log intensity, higher = more binding, comparable within an allelic series); in the assay with NKX2-6 [26], 9.23 upbm affinity estimate (log intensity, higher = more binding, comparable within an allelic series).

CCGCAGAC: the binding signal with ALX4 [12] was 8.08 upbm affinity estimate (log intensity, higher = more binding, comparable within an allelic series); with ALX4 [13], 8.21 upbm affinity estimate (log intensity, higher = more binding, comparable within an allelic series); with HOXA2 [27], 7.17 upbm affinity estimate (log intensity, higher = more binding, comparable within an allelic series); in the assay with HOXA2 [28] it was 10.2 upbm affinity estimate (log intensity, higher = more binding, comparable within an allelic series); in the assay with HOXA2 [29], 10.5 upbm affinity estimate (log intensity, higher = more binding, comparable within an allelic series); in the assay with HOXA2 [30] it was 6.96 upbm affinity estimate (log intensity, higher = more binding, comparable within an allelic series).

Turning to AATTATGT, the binding signal with PAX4 [1] is 11.6 upbm affinity estimate (log intensity, higher = more binding, comparable within an allelic series); with PRRX1 [22] it was 11 upbm affinity estimate (log intensity, higher = more binding, comparable within an allelic series); with PAX4 [2], 12.1 upbm affinity estimate (log intensity, higher = more binding, comparable within an allelic series); in the assay with ALX1 [19] it was 11.4 upbm affinity estimate (log intensity, higher = more binding, comparable within an allelic series); with PAX4 [5], 11.8 upbm affinity estimate (log intensity, higher = more binding, comparable within an allelic series); with ALX1 [20], 11.1 upbm affinity estimate (log intensity, higher = more binding, comparable within an allelic series). The binding signal in the assay with PAX4 [6] is 10.7 upbm affinity estimate (log intensity, higher = more binding, comparable within an allelic series); with PAX4 [8], 11 upbm affinity estimate (log intensity, higher = more binding, comparable within an allelic series); with PROP1 [15], 11 upbm affinity estimate (log intensity, higher = more binding, comparable within an allelic series); in the assay with PROP1 [16] it was 10.7 upbm affinity estimate (log intensity, higher = more binding, comparable within an allelic series); with PROP1 [18], 7.74 upbm affinity estimate (log intensity, higher = more binding, comparable within an allelic series); with HESX1 [24], 7.75 upbm affinity estimate (log intensity, higher = more binding, comparable within an allelic series). Also, the binding signal in the assay with PAX4 [10] was 11 upbm affinity estimate (log intensity, higher = more binding, comparable within an allelic series); with PRRX1 [31], 13.3 upbm affinity estimate (log intensity, higher = more binding, comparable within an allelic series).
